Laboratory results as given in PubChem BioAssay AID1645855 (Buhrlage Lab, Dana-Farber Cancer Institute and Novartis …, 2021).
About 3,100 (6.6%) of roughly 47,000 compounds were called active. No stated cut-off is given here; in the data, active means inhibition above about 30%; inactive means the rest. This excerpt belongs to a sample that is enriched for actives.

The molecules below were run against Ubiquitin carboxyl-terminal hydrolase 17-like protein 5 (Homo sapiens) (UniProt A8MUK1) (assay: blocks human USP17 ubiquitin-rhodamine cleavage (AID 1645855)). Conditions: purified USP17, Ub-rhodamine cleavage fluorescence, 3 h; at 50 µM; hits give high values.
Chain of Ubiquitin carboxyl-terminal hydrolase 17-like protein 5 (Homo sapiens) (A8MUK1 whole entry, looked up): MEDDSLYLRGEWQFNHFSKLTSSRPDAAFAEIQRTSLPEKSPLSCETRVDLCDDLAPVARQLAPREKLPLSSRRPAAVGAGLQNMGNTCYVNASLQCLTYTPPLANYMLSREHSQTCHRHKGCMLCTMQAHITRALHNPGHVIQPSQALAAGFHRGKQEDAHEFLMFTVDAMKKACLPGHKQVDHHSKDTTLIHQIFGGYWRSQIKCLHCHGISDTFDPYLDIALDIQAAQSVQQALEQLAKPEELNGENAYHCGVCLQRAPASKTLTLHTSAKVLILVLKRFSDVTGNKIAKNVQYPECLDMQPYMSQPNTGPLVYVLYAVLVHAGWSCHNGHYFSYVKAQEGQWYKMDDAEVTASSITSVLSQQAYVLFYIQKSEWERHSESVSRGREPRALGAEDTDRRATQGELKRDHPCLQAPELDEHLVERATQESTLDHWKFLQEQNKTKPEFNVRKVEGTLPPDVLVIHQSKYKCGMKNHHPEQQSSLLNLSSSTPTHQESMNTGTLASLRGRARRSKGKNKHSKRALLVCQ
For O=C(NCC1CC1)[C@H]1C[C@@H]2CN(S(=O)(=O)c3ccccc3)C[C@H]1O2, the inhibition was -13.7% (inactive).
Cc1cccc(CNC(=O)C2CCN(c3cnc4nccnc4c3)CC2)c1 was tested, and the inhibition was -128% (inactive).
COc1ccc(C)cc1NC(=O)Cn1c(=O)nc(N(C)c2ccccc2)c2ccccc21 was tested, and the inhibition was 14.1% (inactive).
With COc1ccccc1CC(=O)Nc1cc(S(=O)(=O)N2CCOCC2)ccc1N1CCN(C)CC1 the inhibition was -26.7% (inactive).
In the case of O=C(Nc1cc(Cl)ccc1F)c1cnc(-c2ccccc2)nc1-c1ccncc1, the inhibition is reported as -172% (inactive).
With CSc1cccc(NC(=O)CCc2ccc3nc[nH]c3c2)c1 the inhibition was -17.1% (inactive).
CCOC(=O)C1(Cc2cc(-c3ccccc3F)no2)CCN(CC)CC1 was tested, and the inhibition was -12.6% (inactive).
In the case of Cc1cc(N2CCOCC2)nc2ccc(NC(=O)CCC(=O)N3CCN(c4ccccn4)CC3)cc12, the inhibition is reported as -15.4% (inactive).
For Cc1cnc(N2CC[C@@H]3[C@@H](CO[C@@H]3CNS(C)(=O)=O)C2)nc1, the inhibition was -4.98% (inactive).
In the case of CC(=O)N1c2ncnn2C(c2ccc(Cl)cc2)CC1c1ccc(Cl)cc1 (stereo unspecified), the inhibition is reported as -2.75% (inactive).
With CC(=O)Nc1ccc(C(=O)CSc2nc3ccc(C)cc3[nH]2)cc1 the inhibition was 12.1% (inactive).
For Cc1ccc(S(=O)(=O)CC(=O)Nc2sc(C)c(C)c2C(N)=O)cc1, the inhibition was -27.2% (inactive).
For CCOc1ccccc1CNC(=O)CCn1c(-c2ccc(F)cc2)cc(C(C)=O)c1C, the inhibition was -2.37% (inactive).
With CCCN1CCN(c2ccc(C(=O)O)cc2NS(=O)(=O)c2cc(F)ccc2F)CC1 the inhibition was 10.4% (inactive).
For Cc1ccc(Nc2nc(C(=O)NCCN3CCCCC3C)cc3occc23)cc1Cl (stereo unspecified), the inhibition was -11.2% (inactive).
In the case of Cc1nnc(C(=O)Nc2ccc(C(=O)NCc3ccccc3C)cc2)s1, the inhibition is reported as 68.1% (active).
COc1cc(Cn2cnc3c([nH]c4ccc(Br)cc43)c2=O)cc(OC)c1 was tested, and the inhibition was 26% (inactive).
In the case of COc1ccc(F)cc1-c1ccccc1CC1CNCCNC1=O (stereo unspecified), the inhibition is reported as -14.6% (inactive).
For Cc1ccc(NS(=O)(=O)c2cc(C(=O)NCc3cccnc3)ccc2Cl)cc1, the inhibition was 6.21% (inactive).
In the case of O=C(CC(NCc1cccnc1)C(=O)O)Nc1ccccc1 (stereo unspecified), the inhibition is reported as 6.61% (inactive).
With Cc1cc(C(=O)Nc2cccc(F)c2)cc2c1N(C)S(=O)(=O)c1ccccc1-2 the inhibition was 5.77% (inactive).
With Cc1cc(C)n(-c2ccc(C(=O)Nc3ccccc3C(C)C)nn2)n1 the inhibition was 29.7% (inactive).
CN1CC(c2ncn[nH]2)c2cc(C(=O)NCc3cccc(F)c3)ccc21 (stereo unspecified) was tested, and the inhibition was 8.47% (inactive).
For c1cc2c(cc1-c1nn[nH]n1)OCO2, the inhibition was -14.4% (inactive).
With CCC(=O)c1ccc(OCC(=O)Nc2ccc3c(c2)CCC3)cc1 the inhibition was 4.25% (inactive).
With Cc1cccc(-c2noc(Cc3nnc(-c4ccccc4)o3)n2)c1 the inhibition was -20.8% (inactive).
In the case of CC1COc2ccccc2N1C(=O)c1ccc(F)cc1 (stereo unspecified), the inhibition is reported as 0.747% (inactive).
For Cc1ccc(-c2noc(-c3cccc(OCC(=O)N(C)C)c3)n2)cc1, the inhibition was 50.7% (active).
In the case of COc1cccc(C2C(C(=O)Nc3ccccc3C)=C(C)Nc3ncnn32)c1OCc1ccccc1 (stereo unspecified), the inhibition is reported as -19.2% (inactive).
In the case of Cc1ccc(Cn2c(C)c(CNCCC3=CCCCC3)c(C(=O)O)c2C)cc1, the inhibition is reported as 7.92% (inactive).
In the case of COc1ccc(CN(C)c2ccc(S(=O)(=O)Nc3ccccn3)cn2)cc1, the inhibition is reported as 6.32% (inactive).
CC1(C)Cc2c(c(-c3ccco3)nc3sc4c(SCCCc5ccccc5)ncnc4c23)CO1 was tested, and the inhibition was 69.7% (active).
With O=C(NCc1ccco1)c1ccc2c(=O)nc3c(-c4ccc(F)cc4)n[nH]n3c2c1 the inhibition was 11.8% (inactive).
O=C(Nc1ccc(-c2nc3cnccc3o2)c(O)c1)c1ccc(-c2ccccc2)cc1 was tested, and the inhibition was 2.32% (inactive).
O=C(Cc1c[nH]c2ccccc12)N1CCc2cc(-c3ccno3)ccc21 was tested, and the inhibition was -26.7% (inactive).
With O=C(c1ccc(N2CCCC2)nn1)N1CCN(c2ccccn2)CC1 the inhibition was -6.98% (inactive).
In the case of CC1=C(c2ccc(C)cc2)S(=O)(=O)NC1=NCc1cccc(Br)c1, the inhibition is reported as 46% (active).
COc1ccc(NC(=O)Cc2noc(-c3cccc(OC)c3)n2)cc1 was tested, and the inhibition was 35.7% (active).
c1ccc(-c2ccc(NCc3ccc4c(c3)OCO4)nn2)cc1 was tested, and the inhibition was 71.6% (active).
With Cc1cc(-c2nnc(SCC(=O)Nc3ccc(Br)c(C)c3)n2N)n[nH]1 the inhibition was 23.4% (inactive).
With CCS(=O)(=O)Nc1cc(S(=O)(=O)Nc2cc(Cl)ccc2Cl)ccc1N1CCOCC1 the inhibition was -13% (inactive).
In the case of COc1cnc(-c2ccccn2)nc1Sc1ccc(Cl)cc1Cl, the inhibition is reported as -0.938% (inactive).
In the case of COc1cc(Cl)ccc1-c1nc(-c2cccc(C(=O)N3CCCC3)c2)no1, the inhibition is reported as 8.98% (inactive).
For Cc1cc(N)nc2c1c(C)nn2-c1ncc(C(F)(F)F)cc1Cl, the inhibition was -15.8% (inactive).
In the case of Cc1c(-c2nn3c(-c4ccco4)nnc3s2)cccc1[N+](=O)[O-], the inhibition is reported as 67.4% (active).
With COc1ccc(F)c([C@@H]2NC(=O)CC[C@H]2NCc2cccc(O)c2)c1 the inhibition was -6.39% (inactive).
In the case of O=C(c1cnn(-c2ccc(Cl)cc2)n1)c1cccs1, the inhibition is reported as 29.5% (inactive).
For CN(Cc1cccnc1)Cc1ccc(N2CCC(NC(=O)c3ccc4c(c3)OCO4)CC2)nc1, the inhibition was -12% (inactive).
With COc1cc(Cl)c(NC(=O)c2cc(-c3ccccn3)n[nH]2)c(OC)c1 the inhibition was 47.4% (active).
For COc1ccccc1CNC(=O)C1CCN(S(C)(=O)=O)c2ccccc2O1 (stereo unspecified), the inhibition was 1.45% (inactive).
In the case of O=C(Cn1c(-c2nc(-c3ccc(F)cc3)no2)cccc1=O)N1CCCC1, the inhibition is reported as 33% (active).
CCC(C(=O)Nc1cc(=O)[nH]c2nc(CCc3ccccc3)nn12)c1ccccc1 (stereo unspecified) was tested, and the inhibition was 2.97% (inactive).
With CCOC(=O)c1c(S(=O)(=O)NCC(=O)Nc2ccc(C)cc2)c(C)n(C)c1C the inhibition was -20.2% (inactive).
COc1ccc(-c2cc(C(F)F)n3ncc(C(=O)N(C)Cc4c(C)nn(C)c4C)c3n2)cc1 was tested, and the inhibition was -8.87% (inactive).
With COc1ccc(CC(=O)Nc2ccc3c(c2)CCC3)cc1S(=O)(=O)N1CCOCC1 the inhibition was -13.3% (inactive).
For Cc1cccc(N2CCN(C(=O)C3CCCN(S(=O)(=O)N4CCC5(CC4)OCCO5)C3)CC2)c1C (stereo unspecified), the inhibition was 9.89% (inactive).
In the case of COc1ccc(CN2CCN(C(=O)c3ccc4c(c3)OCO4)CC2)cn1, the inhibition is reported as -5.73% (inactive).
With COc1cccc(NS(=O)(=O)c2ccc(-c3coc(C)n3)cc2)c1 the inhibition was 0.103% (inactive).
With COc1ccc(CCC(=O)Nc2ccc3nc(N4CCOCC4)cc(C)c3c2)cc1 the inhibition was 33.3% (active).
O=C(CN1C(=O)C2CCCC2=Nc2ccccc21)Nc1ccc(F)cc1F (stereo unspecified) was tested, and the inhibition was 59.2% (active).
In the case of Cc1sc(NC(=O)c2ccc(S(=O)(=O)N(C)CC3CCCO3)cc2)c(C(N)=O)c1C (stereo unspecified), the inhibition is reported as 40.5% (active).
For COc1ccc(-c2ccc(CCC(=O)NCc3ccccc3)o2)cc1, the inhibition was 34.6% (active).
In the case of CC(=O)N1CC(C)Oc2cc(S(=O)(=O)Nc3ccc(C)cc3C)ccc21 (stereo unspecified), the inhibition is reported as 6.48% (inactive).
For COc1cccc(-c2ocnc2C(=O)NCc2ccc(OC)c(OC)c2)c1, the inhibition was -10.8% (inactive).
Cc1nc(-c2cccc(NC(=O)C3CCN(c4ccccc4)C3=O)c2)no1 (stereo unspecified) was tested, and the inhibition was 52.3% (active).
For Cc1ccc2c(c1)C(=O)NCC1(CCN(C(=O)c3cscn3)CC1)O2, the inhibition was 0.0795% (inactive).
In the case of O=C(NC1CC1)c1nc(-c2ccc(-n3cccc3)cc2)no1, the inhibition is reported as 43.1% (active).
For COc1ccccc1CC(=O)N1C[C@@H]2C[C@H]1C[C@@H]2NC(=O)c1ccccc1, the inhibition was 15.2% (inactive).
With CCc1nc2ccc(C(=O)Nc3nc(-c4ccc5c(c4)CCN5C(=O)c4ccc(C)cc4)c(C)s3)cc2nc1CC the inhibition was -24.7% (inactive).
COc1ccc(-c2cc(C(=O)Nc3cccc(C)c3C)c3ccccc3n2)cc1OC was tested, and the inhibition was -1.61% (inactive).
With COc1ccc(OCC(=O)Nc2noc(-c3ccccc3)n2)cc1 the inhibition was 23.8% (inactive).
In the case of C=C(NC(=O)/C(C)=C/C=C\CCCCCC(C)C)C(=O)N/C(=C/OC)C(=O)OC, the inhibition is reported as -61.8% (inactive).
For COc1cc(OC)cc(C(=O)Nc2cccc(CCc3nc4ccc(C)cc4[nH]3)c2)c1, the inhibition was 30.4% (active).
In the case of CC1(C)Cc2cccc(OCC(=O)NCC(F)(F)F)c2O1, the inhibition is reported as 4.4% (inactive).
O=C(NCc1ccccc1)c1nc[nH]c1C(=O)NCc1cccc(C(F)(F)F)c1 was tested, and the inhibition was -0.00262% (inactive).
With CCCOc1ccc(C2CN3C(=O)N(c4cccc(C(C)=O)c4)C(=O)[C@]3(C)c3[nH]c4ccccc4c32)cc1OCC (stereo partly specified) the inhibition was 2.94% (inactive).
For O=C(CNc1ccc(OC2CCCC2)cc1)N1CCNC1=O, the inhibition was 11.8% (inactive).
For CC(=O)N1c2ccc(S(=O)(=O)NCC3CCC(C(=O)Nc4cccnc4)CC3)cc2CC1C (stereo unspecified), the inhibition was 0.344% (inactive).
COc1cc2c(c(OC)c1OC)-c1ccc(NCCc3ccc(S(N)(=O)=O)cc3)c(=O)cc1[C@@H](NC(C)=O)CC2 was tested, and the inhibition was -68.9% (inactive).
With CCN(CC)c1ccc2ccc(C(=O)NCCc3ccccn3)cn12 the inhibition was -61.8% (inactive).
Cc1nn2c(S(=O)(=O)NCc3ccccc3F)c(C)nc2s1 was tested, and the inhibition was 18.9% (inactive).
For CC1=C(C(=O)Nc2ccccc2)C(c2ccc(OCc3c(Cl)cccc3Cl)cc2)n2ncnc2N1 (stereo unspecified), the inhibition was 69.4% (active).
In the case of O=S(=O)(NCc1nc2cccnc2n1C1CC1)c1ccccc1F, the inhibition is reported as 9.68% (inactive).
In the case of O=C(Nc1nc2ccc(S(=O)(=O)N3CCOCC3)cc2s1)c1cc2ccccc2oc1=O, the inhibition is reported as 34.2% (active).
With CC(C)Cc1nc2sc3c(N(CCO)Cc4ccccc4)ncnc3c2c2c1COC(C)(C)C2 the inhibition was 29.6% (inactive).
With O=C(Nc1ccc(F)cc1)C1CCCN(C(=O)c2cc(-c3ccccn3)n[nH]2)C1 (stereo unspecified) the inhibition was -40% (inactive).
